The test system of one experiment is DAPK1. Particulars: concentration: 1 μM, replicates: in singlicate, n = 1.
A further experiment has as its system DAPK2. The conditions noted are these: concentration: 1 μM, replicates: in singlicate; n = 1.
A further experiment has as its system DAPK3. The conditions noted are these: concentration: 1 μM, replicates: in singlicate, n = 1.
A further experiment deals with T1, DCAMKL1.
T1 construct: gene DCLK1
Particulars: concentration: 1 μM, replicates: in singlicate, n = 1.

A further experiment has as its system T2, DCAMKL2.
T2 construct: gene DCLK2
The conditions noted are these: concentration: 1 μM, replicates: in singlicate, n = 1.

In another experiment the test system is T3, DCAMKL3.
T3 construct: gene DCLK3
The conditions noted are these: concentration: 1 μM, replicates: in singlicate, n = 1.

The test system of another experiment is DDR1. The conditions noted are these: concentration: 1 μM, replicates: in singlicate, n = 1.
For a further experiment, the system named is DDR2. Particulars: concentration: 1 μM, replicates: in singlicate, n = 1.
The test system of another experiment is T4, DLK.
T4 construct: gene MAP3K12
Particulars: concentration: 1 μM, replicates: in singlicate, n = 1.

The next experiment relates to T5, DMPK2.
T5 construct: gene CDC42BPG
The conditions noted are these: concentration: 1 μM, replicates: in singlicate, n = 1.

The structures appear in SMILES notation. Several values for one entry are separate records, joined by “and”; a condition that tells them apart may be missing. Equal values may be shown once. Read-outs that look alike come from different tables or passages of the source.
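Further: KINOMEscan kinase panel screen.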

`COc1cc(Nc2nccc(N3CCC(NC(=O)c4cccc(NC(C)=O)c4)C3)n2)cc(OC)c1OC` (centres unmarked) [GSK1379754]: the “%Inh” value was 0% with DAPK1; 8% in the experiment with DAPK2; 19% in the experiment on DAPK3; 8% in the experiment on DCAMKL1; 21% with DCAMKL2; 0% in the experiment on DCAMKL3. Moreover, the “%Inh” value is 0% in the experiment with DDR1, 4% in the experiment with DDR2, 62% in the experiment with DLK and 0% with DMPK2.
For `COc1ccc(COc2cc(-n3cnc4ccccc43)sc2C(N)=O)cc1` [GSK1024304], the “%Inh” value was determined as 3% in the experiment with DAPK1; 10% in the experiment on DAPK2; 8% in the experiment with DAPK3; 0% in the experiment on DCAMKL1; 8% in the experiment with DCAMKL2; 0% in the experiment with DCAMKL3. Besides, the “%Inh” value stood at 0% in the experiment with DDR1, 0% with DDR2, 25% with DLK and 7% with DMPK2.
In the case of `O=C(NOCC1CC1)c1ccc(F)c(F)c1Nc1ccc(I)cc1Cl`, the “%Inh” value in the experiment on DAPK1 is on record as 1%; with DAPK2, 0%; in the experiment with DAPK3, 0%; with DCAMKL1 it was 0%; in the experiment on DCAMKL2, 0%; with DCAMKL3 it was 0%. Also, the “%Inh” value in the experiment with DDR1 was found to be 0%; with DDR2 it was 0%; in the experiment on DLK, 1%; in the experiment on DMPK2, 0%.
Take `Fc1ccc(-c2nn3c(OCC(F)(F)F)cccc3c2-c2ccncc2)cc1` [GW514784]: the “%Inh” value in the experiment with DAPK1 came out at 0%; in the experiment on DAPK2, 0%; in the experiment with DAPK3, 0%; in the experiment on DCAMKL1, 0%; in the experiment with DCAMKL2 it was 0%; with DCAMKL3, 36%. The “%Inh” value is recorded as 80% in the experiment on DDR1, 81% in the experiment on DDR2, 40% in the experiment on DLK and 95.3% in the experiment on DMPK2.
As to `COc1ccc(S(=O)(=O)NC2CCN(c3cc(C)nc(Nc4cccc(C#N)c4)n3)CC2)cc1.O=C(O)C(F)(F)F` [GSK1653539], the “%Inh” value with DAPK1 came out at 0%; in the experiment on DAPK2 it was 0%; with DAPK3, 23%; with DCAMKL1, 0%; in the experiment on DCAMKL2, 0%; in the experiment with DCAMKL3, 34%. In addition, the “%Inh” value with DDR1 is 0%; with DDR2, 9%; in the experiment on DLK it was 0%; in the experiment on DMPK2, 0%.
Turning to `Nc1nc(-c2ccc3c(N)n[nH]c3c2)cc(N2CCCC2)n1` [GSK2227430], the “%Inh” value in the experiment on DAPK1 was found to be 0%; in the experiment with DAPK2, 0%; in the experiment with DAPK3, 1%; in the experiment on DCAMKL1, 13%; in the experiment on DCAMKL2, 0%; with DCAMKL3, 0%. In addition, the “%Inh” value with DDR1 worked out at 7%; in the experiment with DDR2, 3%; with DLK, 0%; in the experiment on DMPK2, 0%.
Take `c1ccc(-c2cc(-c3c[nH]nc3-c3ccccn3)ccn2)cc1` [GW576604]: the “%Inh” value with DAPK1 is 8%; in the experiment with DAPK2, 0%; in the experiment with DAPK3 it was 22%; in the experiment with DCAMKL1 it was 0%; in the experiment with DCAMKL2, 23%; with DCAMKL3 it was 12%. Moreover, the “%Inh” value was 0% with DDR1, 24% in the experiment on DDR2, 26% in the experiment on DLK and 0% in the experiment on DMPK2.
Take `CCn1cnc2c(N)ncnc21` [GW345098]: the “%Inh” value is 14% with DAPK1; 5% in the experiment with DAPK2; 18% with DAPK3; 7% with DCAMKL1; 7% in the experiment on DCAMKL2; 25% with DCAMKL3. Further, the “%Inh” value is given as 18% in the experiment with DDR1, 0% in the experiment with DDR2, 0% in the experiment on DLK and 9% in the experiment on DMPK2.
As to `Cc1cccc(-c2nc(Nc3ccc4ncsc4c3)c3ccccc3n2)n1` [GW867588], the “%Inh” value in the experiment with DAPK1 is listed as 0%; with DAPK2 it was 0%; in the experiment with DAPK3, 23%; with DCAMKL1, 0%; with DCAMKL2 it was 7%; in the experiment on DCAMKL3, 0%. Further, the “%Inh” value in the experiment on DDR1 turned out to be 0%; with DDR2, 35%; with DLK it was 0%; in the experiment with DMPK2, 9%.
For the compound `CN(C1=C(c2ccccc2)C(=O)NC1=O)c1ccccc1` [SB-334860], the “%Inh” value in the experiment with DAPK1 is 26%; in the experiment on DAPK2, 0%; in the experiment on DAPK3, 8%; with DCAMKL1, 19%; in the experiment on DCAMKL2 it was 11%; in the experiment with DCAMKL3, 0%. Also, the “%Inh” value in the experiment on DDR1 is 0%; in the experiment on DDR2 it was 4%; in the experiment with DLK, 9%; in the experiment on DMPK2 it was 12%.
For `Cl.Cl.Cl.Fc1ccc(-c2ncn(C3CCNCC3)c2-c2ccnc(Nc3ccccc3)n2)cc1` [SB-238039], the “%Inh” value with DAPK1 (1 µM) is 0% and 24%; in the experiment with DAPK2, 0%; with DAPK3 (1 µM) it was 18% and 0%; with DCAMKL1 (1 µM) it was 18% and 12%; with DCAMKL2 (1 µM), 22% and 33%; in the experiment on DCAMKL3 (1 µM), 8% and 75%. For the same compound, the “%Inh” value is 87% and 84% in the experiment on DDR1 (1 µM); 87% and 63% in the experiment with DDR2 (1 µM); 29% and 7% in the experiment with DLK (1 µM); 99.9% and 99.8% in the experiment with DMPK2 (1 µM).
Regarding `COC(=O)Nc1nc2cc(Oc3ccc(NC(=O)Nc4cc(F)ccc4F)cc3)ccc2[nH]1.Cl` [GW701424], the “%Inh” value with DAPK1 turned out to be 0%; with DAPK2, 0%; in the experiment on DAPK3 it was 8%; with DCAMKL1, 11%; with DCAMKL2, 0%; with DCAMKL3 it was 17%. The “%Inh” value came out at 100% in the experiment with DDR1, 99.2% in the experiment with DDR2, 0% in the experiment with DLK and 1% in the experiment with DMPK2.
As for `O=C(NCCNc1ccnc(Nc2ccc(F)cc2)n1)Nc1ccccc1F` [GSK1379880], the “%Inh” value in the experiment with DAPK1 came out at 0%; in the experiment on DAPK2, 0%; with DAPK3, 9%; in the experiment with DCAMKL1, 19%; with DCAMKL2 it was 0%; in the experiment on DCAMKL3, 24%. Besides, the “%Inh” value in the experiment on DDR1 was 29%; in the experiment with DDR2, 18%; in the experiment on DLK, 0%; with DMPK2, 0%.
As to `Cc1cccc(-c2nc(-c3ccc(S(C)(=O)=O)cc3)sc2-c2ccncc2)c1`, the “%Inh” value in the experiment on DAPK1 stood at 4%; in the experiment with DAPK2 it was 0%; in the experiment on DAPK3, 0%; in the experiment on DCAMKL1 it was 0%; in the experiment with DCAMKL2, 0%; with DCAMKL3, 0%. Further, the “%Inh” value in the experiment on DDR1 was 0%; with DDR2 it was 9%; with DLK, 0%; in the experiment with DMPK2 it was 53%.
Regarding `CC(=O)Nc1ccc(COc2ccc(Nc3ccnc4cc(-c5ccccn5)ccc34)cc2)cc1.Cl` [GW440148], the “%Inh” value in the experiment with DAPK1 amounted to 0%; with DAPK2, 0%; in the experiment with DAPK3 it was 21%; in the experiment on DCAMKL1, 5%; in the experiment on DCAMKL2 it was 0%; in the experiment on DCAMKL3, 9%. The “%Inh” value is reported as 29% in the experiment on DDR1, 0% with DDR2, 71% in the experiment on DLK and 2% with DMPK2.
As to `Cc1c(Cn2c(C)nn3c(=O)cc(N4CCOC(C)C4)nc23)cccc1C(F)(F)F` (centres unmarked) [GSK2344444], the “%Inh” value with DAPK1 turned out to be 2%; with DAPK2, 0%; in the experiment on DAPK3 it was 0%; in the experiment on DCAMKL1, 0%; in the experiment on DCAMKL2, 0%; with DCAMKL3, 21%. For the same compound, the “%Inh” value was determined as 14% in the experiment on DDR1, 0% with DDR2, 0% in the experiment on DLK and 0% in the experiment with DMPK2.
On to `C[C@@H](Oc1cc(-n2cnc3ccc(NC(=O)NC(C)(C)C)cc32)sc1C(N)=O)c1ccccc1Cl` [GSK346294], for which the “%Inh” value is 20% with DAPK1; 10% with DAPK2; 19% in the experiment with DAPK3; 31% in the experiment with DCAMKL1; 0% in the experiment on DCAMKL2; 0% in the experiment with DCAMKL3. For the same compound, the “%Inh” value in the experiment on DDR1 worked out at 16%; in the experiment with DDR2 it was 18%; in the experiment with DLK, 33%; in the experiment on DMPK2, 16%.

Source of the values: publication PMC5540273 (PLoS ONE, 2017).
